Assay results as given in the supplement of paper PMC6992640.
Where a name gives a salt, the structure may show the parent alone. ± gives the standard deviation of the averaged measurements.

Columns and labels:
Test in all cases: cell viability (% of vehicle); higher = less cytotoxic
Settings in all cases: 10 µM; 72 h
[1] = tested on: HCI01 (cells of a triple-negative basal-like breast cancer xenograft)
[2] = tested on: HCI03 (cells of an ER-positive luminal breast cancer xenograft)
[3] = tested on: HCI09 (cells of a triple-negative luminal androgen receptor type breast cancer xenograft)
[4] = tested on: HCI11 (cells of an ER-positive luminal breast cancer xenograft)
[5] = tested on: HCI13 (cells of an ER-positive luminal breast cancer xenograft)
[6] = tested on: HCI16 (cells of a triple-negative basal-like breast cancer xenograft)
[7] = tested on: UCD52 (cells of a triple-negative basal-like breast cancer xenograft)
[8] = tested on: WHIM2 (cells of a triple-negative basal-like breast cancer xenograft)
[9] = tested on: WHIM30 (cells of a triple-negative basal-like breast cancer xenograft)
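Further: PDX cells carrying CMV promoter-driven luciferase, viability read as total photon flux per second by IVIS imaging following D-luciferin, vehicle control 0.1% DMSO.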

Row | SMILES | cell viability [1] | cell viability [2] | cell viability [3] | cell viability [4] | cell viability [5] | cell viability [6] | cell viability [7] | cell viability [8] | cell viability [9]
1 | Cc1ccc(-n2[nH]c(C)c(NN=C3C=CC=C(c4cccc(C(=O)O)c4)C3=O)c2=O)cc1C.NCCO.NCCO [Eltrombopag Olamine] | 82.7 ± 71 | 79.3 | 26.4 ± 4 | 71 | 43.8 ± 1.1 | 119 | 76.8 ± 6.6 | 36.8 ± 0.9 | 104 ± 17
2 | Br.CN1CCCC1Cc1c[nH]c2ccc(CCS(=O)(=O)c3ccccc3)cc12 (stereo unspecified) [Eletriptan HBr] | 91.4 ± 17 | 108 | 80.12 ± 0.74 | 86.1 | 83.7 ± 7.3 | 113 | 87 ± 9.9 | 83.3 ± 4.5 | 163 ± 24
3 | N=C(N)c1ccc(OCCCCCOc2ccc(C(=N)N)cc2)cc1.O=S(=O)(O)CCO.O=S(=O)(O)CCO [Pentamidine isethionate] | 98.1 ± 3.2 | 104 | 27.495 ± 0.0084 | 74.7 | 180 ± 61 | 87.7 | 91.2 ± 2.3 | 85.2 ± 19 | 113 ± 7.6
4 | CC1(C(=O)[O-])CCC2(C)CCC3(C)C(=CC(=O)C4C5(C)CCC(OC(=O)CCC(=O)[O-])C(C)(C)C5CCC43C)C2C1.[Na+].[Na+] (stereo unspecified) [Carbenoxolone disodium] | 84.3 ± 8 | 122 | 89.2 ± 4.5 | 103 | 129 ± 87 | 108 | 82.3 ± 1.7 | 108 ± 11 | 97.9 ± 2.5
5 | COC(=O)C1C2CC3c4[nH]c5cc(OC)ccc5c4CCN3CC2CC(OC(=O)c2cc(OC)c(OC)c(OC)c2)C1OC (stereo unspecified) [Reserpine] | 123 ± 29 | 112 | 92.8 ± 4.8 | 89 | 129 ± 10 | 132 | 105 ± 1.3 | 88.36 ± 0.5 | 109 ± 7.1
6 | NC(=O)c1ccc(I)c([N+](=O)[O-])c1 [Iniparib (BSI-201)] | 121 ± 21 | 198 | 123 ± 20 | 82.6 | 124 ± 31 | 106 | 114 ± 5.4 | 181 ± 22 | 129 ± 22
7 | Cc1[nH]c(=O)c(C#N)cc1-c1ccncc1 [Milrinone] | 124 ± 0.28 | 117 | 96.6 ± 32 | 102 | 98 ± 13 | 94 | 90.5 ± 4.6 | 101 ± 10 | 106 ± 18
8 | O=C(O)Cc1cc(I)c(Oc2ccc(O)c(I)c2)c(I)c1 [Tiratricol] | 112 ± 48 | 99 | 82.8 ± 6.7 | 87.2 | 42.5 ± 4.2 | 97.2 | 75.6 ± 7.3 | 103 ± 20 | 115 ± 6.8
9 | Cl.NNc1nncc2ccccc12 [Hydralazine HCl] | 142 ± 22 | 131 | 113 ± 9.5 | 79.8 | 121 ± 7.1 | 180 | 162 ± 3.2 | 148 ± 5.5 | 151 ± 11
10 | CCCCCCOC(=O)N=C(N)c1ccc(NCc2nc3cc(C(=O)N(CCC(=O)OCC)c4ccccn4)ccc3n2C)cc1.CS(=O)(=O)O [Dabigatran etexilate mesylate] | 98.8 ± 8.5 | 126 | 81.5 ± 8.2 | 99.4 | 106 ± 23 | 94.6 | 98.4 ± 9 | 63.2 ± 3.8 | 104 ± 5.8
11 | Nc1ccc(S(=O)(=O)Nc2nccs2)cc1 [Sulfathiazole] | 102 ± 30 | 140 | 93.4 ± 7.8 | 84.5 | 197 ± 28 | 116 | 96.5 ± 11 | 98.2 ± 6.3 | 110 ± 8.6
12 | Nc1ccn(C2CSC(CO)O2)c(=O)n1 (stereo unspecified) [Lamivudine] | 106 ± 17 | 130 | 94.9 ± 7.3 | 107 | 124 ± 7.9 | 95.2 | 87.7 ± 6.8 | 94.3 ± 11 | 84.4 ± 12
13 | Cl.Cl.NC(=NCCCCCCN=C(N)N=C(N)Nc1ccc(Cl)cc1)N=C(N)Nc1ccc(Cl)cc1 [Chlorhexidine HCl] | 99.4 ± 3 | 88.3 | 89.7 ± 3 | 76 | 96.44 ± 0.43 | 124 | 92.8 ± 7.6 | 108 ± 4.1 | 82.3 ± 3.8
14 | NCC(=O)CCC(=O)O [5-Aminolevulinic acid HCl] | 79.2 ± 41 | 132 | 89.9 ± 2.3 | 83.2 | 113 ± 24 | 164 | 82.6 ± 7.6 | 129 ± 24 | 146 ± 6.6
15 | Cc1c(O)c(=O)ccn1C [Deferiprone] | 81 ± 3.5 | 102 | 83.6 ± 14 | 77.1 | 93 ± 5.8 | 102 | 85.8 ± 1.6 | 144 ± 12 | 89.2 ± 3.3
16 | CCc1cc(C(C)=NOCc2ccc(C3CCCCC3)c(C(F)(F)F)c2)ccc1CN1CC(C(=O)O)C1 [BAF312 (Siponimod)] | 97.4 ± 10 | 124 | 44.2 ± 29 | 72.2 | 75.64 ± 0.57 | 115 | 93.7 ± 1.5 | 93.7 ± 17 | 111 ± 9.5
17 | CC1(C)SC2C(NC(=O)C(NC(=O)N3CCN(S(C)(=O)=O)C3=O)c3ccccc3)C(=O)N2C1C(=O)O.[Na] (stereo unspecified) [Mezlocillin Sodium] | 143 ± 62 | 142 | 104 ± 10 | 102 | 89.7 ± 3.6 | 123 | 105 ± 1.2 | 107 ± 20 | 103 ± 9.4
18 | Oc1ccc(C2CNCCc3c2cc(O)c(O)c3Cl)cc1 (stereo unspecified) [Fenoldopam] | 125 ± 16 | 101 | 107 ± 8.1 | 101 | 90.4 ± 2.4 | 124 | 110.5 ± 0.48 | 96.8 ± 13 | 126 ± 9.5
19 | Cc1cc(Nc2cc(N3CCN(C)CC3)nc(Sc3ccc(NC(=O)C4CC4)cc3)n2)n[nH]1 [VX-680 (MK-0457,Tozasertib)] | 122 ± 11 | 84.3 | 70 ± 21 | 133 | 81.5 ± 1.7 | 111 | 66.5 ± 10 | 67.6 ± 2.1 | 142 ± 14
20 | CS(=O)(=O)O.Cc1ccc(N(CC2=NCCN2)c2cccc(O)c2)cc1 [Phentolamine Mesylate] | 112 ± 14 | 116 | 118 ± 7.2 | 112 | 124 ± 11 | 101 | 99.5 ± 6.4 | 93.5 ± 12 | 137 ± 12

Row | SMILES | cell viability [1] | cell viability [2] | cell viability [3] | cell viability [4] | cell viability [5] | cell viability [6] | cell viability [7] | cell viability [8] | cell viability [9]
21 | CN(C)CCN(Cc1ccccc1)c1ccccn1.Cl [Tripelennamine HCl] | 89.8 ± 3.5 | 62.6 | 94.4 ± 2.5 | 80.6 | 89.3 ± 1.7 | 99.9 | 81.03 ± 0.58 | 111.1 ± 0.86 | 94.2 ± 7.7
22 | CNCCC(Oc1ccccc1C)c1ccccc1.Cl (stereo unspecified) [Atomoxetine HCl] | 119 ± 8.9 | 145 | 111 ± 11 | 108 | 105 ± 3.7 | 130 | 85 ± 3.7 | 88.7 ± 17 | 180 ± 28
23 | NC(=O)c1cn(Cc2c(F)cccc2F)nn1 [Rufinamide] | 93.3 ± 16 | 137 | 106 ± 14 | 99.1 | 103 ± 10 | 106 | 96.9 ± 3.1 | 93.3 ± 18 | 124 ± 1.8
24 | Clc1ccc(COC(Cn2ccnc2)c2ccc(Cl)cc2Cl)c(Cl)c1 (stereo unspecified) [Miconazole] | 109 ± 41 | 87.6 | 62.3 ± 36 | 82 | 47.3 ± 10 | 120 | 74.4 ± 3 | 99.6 ± 24 | 128 ± 3.7
25 | CCN(CC)CC#CCOC(=O)C(O)(c1ccccc1)C1CCCCC1 (stereo unspecified) [Oxybutynin] | 141 ± 10 | 130 | 132 ± 73 | 118 | 117 ± 17 | 134 | 82.9 ± 5.8 | 97.1 ± 30 | 148 ± 6.4
26 | CCN(CC)CCOC(=O)C1(C2CCCCC2)CCCCC1.Cl [Dicyclomine HCl] | 126 ± 7.2 | 123 | 102 ± 11 | 99.7 | 90.1 ± 10 | 141 | 68.6 ± 1.9 | 104 ± 1.9 | 117 ± 2.5
27 | Cc1cccc(Nc2ccncc2S(=O)(=O)NC(=O)NC(C)C)c1 [Torsemide] | 84.3 ± 43 | 140 | 95.4 ± 16 | 93.5 | 120 ± 21 | 127 | 106 ± 1.8 | 106 ± 1.5 | 171 ± 13
28 | CC1=C(CC(=O)O)c2cc(F)ccc2C1=Cc1ccc(S(C)=O)cc1 (stereo unspecified) [Sulindac] | 92.1 ± 23 | 89.2 | 81.5 ± 4.2 | 76.2 | 108 ± 0.55 | 119 | 97.3 ± 3.1 | 88.7 ± 6.6 | 104 ± 13
29 | CN(C)CCc1c[nH]c2ccc(CS(=O)(=O)N3CCCC3)cc12.O=C(O)CC(O)C(=O)O [Almotriptan Malate] | 105 ± 5 | 132 | 103 ± 6 | 86.5 | 84.8 ± 7.8 | 144 | 87.7 ± 4.3 | 90.6 ± 0.17 | 134 ± 8
30 | CC(=O)OCC(=O)C1(O)CCC2C3CCC4=CC(=O)CCC4(C)C3C(=O)CC21C (stereo unspecified) [Cortisone acetate] | 119 ± 17 | 130 | 119 ± 47 | 105 | 96.1 ± 13 | 140 | 106 ± 31 | 112 ± 19 | 119 ± 6.2
31 | O=CC(O)C(O)C(O)CO (stereo unspecified) [Xylose] | 70.5 ± 35 | 96.1 | 91.8 ± 13 | 90.9 | 104 ± 18 | 108 | 83 ± 1.1 | 94.5 ± 4.8 | 129 ± 0.16
32 | Cc1ccc(Nc2nccc(N(C)c3ccc4c(C)n(C)nc4c3)n2)cc1S(N)(=O)=O.Cl | 166 ± 30 | 77.2 | 61.1 ± 13 | 85.4 | 110 ± 6.2 | 92 | 90.5 ± 2.9 | 152 ± 5.7 | 144 ± 6
33 | Nc1ccc(S(=O)(=O)Nc2ncccn2)cc1 [Sulfadiazine] | 131 ± 9.1 | 126 | 158 ± 83 | 103 | 153 ± 29 | 101 | 95.5 ± 16 | 101 ± 21 | 118 ± 18
34 | Nc1ccn([C@@H]2O[C@H](CO)[C@@H](O)C2(F)F)c(=O)n1 [Gemcitabine HCl] | 96.1 ± 22 | 109 | 93 ± 23 | 103 | 89.6 ± 16 | 107 | 133 ± 24 | 75.7 ± 7.1 | 105 ± 14
35 | CCCN(CCC)CCc1cccc2c1CC(=O)N2.Cl [Ropinirole HCl] | 61.7 ± 39 | 93.8 | 87.9 ± 2.6 | 86.3 | 95.9 ± 8.2 | 102 | 78.9 ± 7.1 | 91.6 ± 38 | 126 ± 12
36 | CN1C2=CC(=O)C(=NNC(N)=O)C=C2CC1S(=O)(=O)[O-].[Na+] (stereo unspecified) [Carbazochrome sodium sulfonate (AC-17)] | 99.8 ± 0.3 | 129 | 105.4 ± 0.44 | 94.6 | 81 ± 18 | 124 | 99 ± 19 | 99.4 ± 21 | 134 ± 9.7
37 | Cc1ccc(F)c(NC(=O)Nc2ccc(-c3cccc4[nH]nc(N)c34)cc2)c1 [Linifanib (ABT-869)] | 117 ± 45 | 165 | 54.2 ± 0.96 | 68.7 | 72 ± 2.6 | 120 | 92.18 ± 0.33 | 160 ± 47 | 139 ± 45
38 | COC(=O)C1=C(C)NC(C)=C(C(=O)OCC(C)C)C1c1ccccc1[N+](=O)[O-] (stereo unspecified) [Nisoldipine] | 98.3 ± 32 | 109 | 27.4 ± 1.6 | 74 | 93.1 ± 39 | 180 | 84.1 ± 5.2 | 88.6 ± 17 | 123 ± 16
39 | CCCCCCCCCCCCCCCCO [1-Hexadecanol] | 108 ± 3.9 | 95.9 | 97.8 ± 12 | 95.2 | 107 ± 84 | 109 | 67.1 ± 5.9 | 94.2 ± 11 | 84.7 ± 8.4
